TexasRed fluor: Total Fluorescence Counterscreen for Inhibitors of the Interaction of Thyroid Hormone Receptor and Steroid Receptor Coregulator 2 | TRb/SRC2 Texas Red total fluorescence interference | Potency, µM (series often up to 106 µM), for inactives: at the top dose fluorescence change, negative = quenching | 0.29% of 280,000 active | AID 1479, 2009; active = well fitted curve in either direction with a large enough effect; inconclusive = small, poorly fitted or top-dose-only effect; also: potency is read from the fitted curve at half-maximal effect
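Flags fluorescent or light-absorbing compounds by total fluorescence, S + 2P, at 555 nm excitation and 632 nm emission. Mixture: 20 nM Texas Red SRC2 peptide, 0.6 uM human TRb LBD, 1 uM T3, 5% DMSO; compound exposure 5 h at ambient temperature.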
RGS12 GoLoco inh: qHTS Assay for Inhibitors of RGS12 GoLoco Motif Activity (Red Fluorophore) | Guanine nucleotide-binding protein G(i) subunit alpha-1 (Homo sapiens), P63096 | Gai1:RGS12 GoLoco peptide FP, rhodamine, 10 min | Potency, µM (top dose mostly 61.6 µM), without a hit: at the highest dose activity, negative = inhibition, hits mostly inhibitors | 0.44% of 230,000 active | AID 880, 2007; active = well fitted inhibition curve with a large enough effect, not every such curve was filed as active; inactive = no such curve, though single readings can be large or run the other way; also: potency is read from the fitted curve at half-maximal effect; nearly all actives have a fitted effect of over 30% in size
FBPA coupling cs: qHTS Assay for Inhibitors of Fructose-1,6-bisphosphate Aldolase from Giardia Lamblia: Coupling assay counterscreen; 0.67% of 290,000 active; coupling enzyme system counterscreen, AmpLite Red fluorescence; activity change, negative = inhibition, % at 58.2 µM, hits read low; AID 2472, 2010; in the data active = activity change below about -30%
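First, compound is pin-transferred into glyceraldehyde-3-phosphate coupling-enzyme reagent at 57.5 uM final and held 10 min at RT. Next, substrate, coupling system and AmpLite Red are added. After 20 min RT, fluorescence (525/598 nm) is read.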
TRb-SRC2 inh: qHTS for Inhibitors of the Interaction of Thyroid Hormone Receptor and Steroid Receptor Coregulator 2; Thyroid hormone receptor beta (Homo sapiens), P10828; TRbeta-SRC2 peptide binding, fluorescence polarization; receptor liganded with 1 µM T3; Potency, µM (doses to about 106 µM), for inactives: top-dose activity change, negative = inhibition, actives largely listed as inhibitors; 0.065% of 280,000 active; active = well fitted inhibition curve with a large enough effect; inconclusive = small, poorly fitted or top-dose-only effect, or effect the other way;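 also: potency is read from the fitted curve at half-maximal effect; plate controls were bound peptide for no effect and peptide without receptor for full effect; nearly all actives have a fitted effect of over 50% in size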
Target sequence (P10828 whole entry, looked up): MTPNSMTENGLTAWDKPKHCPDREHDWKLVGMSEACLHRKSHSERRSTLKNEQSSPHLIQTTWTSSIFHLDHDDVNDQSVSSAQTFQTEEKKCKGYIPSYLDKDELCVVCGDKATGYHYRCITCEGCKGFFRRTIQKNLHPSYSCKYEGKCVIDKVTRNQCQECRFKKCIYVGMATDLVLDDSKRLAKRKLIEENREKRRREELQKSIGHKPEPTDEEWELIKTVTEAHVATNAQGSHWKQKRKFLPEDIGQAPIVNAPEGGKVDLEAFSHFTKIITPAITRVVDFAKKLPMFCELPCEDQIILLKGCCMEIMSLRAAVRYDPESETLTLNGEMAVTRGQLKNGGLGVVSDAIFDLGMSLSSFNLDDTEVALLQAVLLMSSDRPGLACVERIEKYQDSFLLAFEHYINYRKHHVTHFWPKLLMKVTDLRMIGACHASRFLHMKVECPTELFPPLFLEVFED
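Compounds were added to 0.6 uM TRb ligand-binding domain and 20 nM Texas Red-labeled SRC2 peptide in Tris buffer containing 1 uM T3, incubated 5 hr at ambient temperature, then read by fluorescence polarization.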
An asterisk follows results filed as active; i = inactive; ? = inconclusive; . = not tested or not shown; ! = not confirmed by another sample; [ ] = remark or other dose. Most compounds without a hit are left out; they make up all but 0.93% or so of the library. Unless noted, % is scaled to controls: 0 for no effect and ±100 for the full control effect.

SMILES | TexasRed fluor | RGS12 GoLoco inh | FBPA coupling cs | TRb-SRC2 inh
CCOc1ccc(NC(=O)Cn2nnc(C(=O)NCCc3ccccc3)c2N)cc1 | 1% | . | . | 6%
CC(C)CN=Cc1c(O)c([N+](=O)[O-])cc2oc3c(c12)CCCC3 | ? | 31% | -32* | -1%
COc1ccc(C(=O)N2CCCCC2CCN2CCOCC2)cc1 (configuration not stated) | 1% | . | . | -4%
COc1ccc(-c2nc3cnc(OC)nc3n(Cc3cccc(OC)c3)c2=O)cc1 | . | 19% | -2 | .
Cc1cc(Nc2ccc(N=Nc3ccc(O)c4ncccc34)cc2)nc(C)n1 | . | 12%[14.2 µM] | . | .
Cc1n[nH]c(=S)n(NC(=O)/C=C/C(=O)Nn2c(=S)[nH]nc(C)c2=O)c1=O | -8% | 17% | 0 | -2%
COc1ccc(-n2c(NC(=O)c3ccc(Br)o3)c(C#N)c3nc4ccccc4nc32)cc1 | -3% | -1% | -16 | -16%
CCN(CC)c1ccc(N=Cc2cc(Br)ccc2O)cc1 | 11% | 91% | -22 | 50µM*
COc1ccccc1N1CCN(C(=O)Cc2cccs2)CC1 | 1% | 20% | -32* | -5%
CSC1=NC2C(N1)N(C)C(=O)N2C (configuration not stated) | 0% | 16µM* | 5 | -9%
CC1(C)Cc2c(C#N)c(N)sc(=S)c2CS1 | 1% | 0% | -44* | -3%
O=S(=O)(c1ccc(Cl)nc1)N1CCCc2ccccc21 | 3% | -4% | -33* | 6%
CC(C)c1ccc(S(=O)(=O)/N=C2\C=C(NS(=O)(=O)c3ccccc3)C(=O)c3ccccc32)cc1 | . | . | -32* | .
O=C(O)c1cccc(NC2=C(Cl)C(=O)c3ccccc3C2=O)c1 | -10% | 14µM* | -19 | 10%
CN1CCc2c(sc(N)c2C(N)=O)C1 | 7% | 6% | -33* | -16%
CCOC(=O)c1c(C)oc2nc(C)nc(N3CCN(c4ccc(C)cc4C)CC3)c12 | 447µM*[quencher] | . | . | -11%
S=c1c2c(nc3nc[nH]n13)CCC2 | -2% | -16% | -36* | 9%
O=C(Cn1cc(SCc2ccc(C(F)(F)F)cc2)c2ccccc21)N1CCCC1 | -1% | . | . | -3%
COc1cccc(-c2oc3ccc(C)cc3c(=O)c2O)c1 | -9% | . | . | 1%
C=CCCCCCCCCCC | -2%[201 µM] | . | . | 4%[201 µM]
COCCNC(=O)CSc1nc2cc(OC)c(OC)cc2c(=O)n1Cc1ccc(OC)cc1 | -3% | 10% | 0 | -9%
CCCCS(=O)(=O)Nc1ccc(C)cn1 | 3% | 19% | -51* | 1%
c1ccc(B(c2ccccc2)c2ccccc2)cc1 | 1%[201 µM] | . | . | 2%[201 µM]
O=[N+]([O-])c1ccc(Sc2cccc3cccnc23)c2cccnc12 | -7% | -10% | -34* | 4%
O=C(CCN1CCN(c2ccccc2)CC1)N/N=C/c1ccc(O)c(O)c1O | -2% | 22% | -40* | 5%
SMILES | TexasRed fluor | RGS12 GoLoco inh | FBPA coupling cs | TRb-SRC2 inh
Cc1ccc(-c2csc(N3N=C(c4ccccc4)/C(=C\c4ccc(N(C)C)cc4)C3=O)n2)cc1 | 40µM*[quencher] | 29% | 4 | ?
CC(C)OCCCNC1=C(Cl)C(=O)c2ccccc2C1=O | -5% | 34% | -10 | 3%
CCOC(=O)c1ccc(NC(=O)C2CCN(C(=O)N3CC(C)Oc4ccc(C)cc43)CC2)cc1 (configuration not stated) | ? | . | . | -3%
CC(=O)N(Cc1ccc(F)cc1)C1=C(NCCc2ccccc2)C(=O)c2ccccc2C1=O | 1% | 28% | -47* | 2%
CC(=O)Nc1nc(CC(C)C)cc(-c2ccco2)c1C#N | -2% | 2.8µM* | 3 | -9%
CCOc1cc(CNc2ccc3[nH]c(=O)[nH]c3c2)ccc1OCC(=O)NC(C)(C)C | 0% | 3% | -33* | -3%
O=[N+]([O-])c1ccccc1-c1ccc(C(=S)N2CCCC2)o1 | -4% | -13% | -43* | 1%
O=C1c2ccccc2C(=O)c2c(O)c(O)cc(O)c21 | -21% | 7% | -12 | -16%
COc1ccc2nc3ccccc3nc2c1NC(=O)c1ccc(Cl)cc1Cl | -1% | -12% | -33* | -2%
Cc1ccc(Cl)cc1N1CCN(C(=O)C2CCN(S(=O)(=O)c3cccc4nonc34)CC2)CC1 | 7.9µM*[quencher] | . | . | 0%
N#CC1(C#N)C(C(N)=O)C1c1ccccc1 (configuration not stated) | -9% | 7% | 1 | 4%
CCC1Cc2c(nc(N)c3c(N)nc(N4CCOCC4)c(C#N)c23)O1 (configuration not stated) | -9% | 11% | -22 | -5%
COc1cccc(C2=NCCc3cc4c(cc32)OCO4)c1OC | -2% | 6% | -1 | -4%
COc1cccc2c1C(=O)c1c(O)c3c(c(O)c1C2=O)C[C@](O)(C(=O)CO)C[C@@H]3O[C@H]1C[C@H](N)[C@@H](O)[C@H](C)O1 | 1% | -1% | . | 3%
NC(=O)C1CCN(C(=S)c2ccc(-c3ccc(Br)cc3)o2)CC1 | -1% | 5% | -33* | -1%
Cc1ccc(C(C[N+](=O)[O-])c2c(C)[nH]n(-c3ccccc3)c2=O)cc1 (configuration not stated) | 3% | -5% | -32* | -21%
O=[N+]([O-])c1cc2oc3c(c2c(C=NCc2ccccc2)c1O)CCCC3 | -9% | 29% | -29 | -3%
CC(=O)c1ccc(NC(=O)c2cn3c4c(ccc(Cl)c4c2=O)OC(C)C3)cc1 (configuration not stated) | 4% | . | . | 0%
COc1cccc(/C=C/C(=O)OCC(=O)NCC2CCCO2)c1OC (configuration not stated) | 71µM*[quencher] | -22% | -4 | -17%[53 µM]
Cc1[nH][nH]c(=O)c1C(c1c(C)[nH][nH]c1=O)c1cn(Cc2ccc(Cl)c(Cl)c2)c2ccccc12 | -1% | 6% | -49* | ?
Cc1ccc(Cn2cc(CCC(=O)NC3CCCCC3)c3ccccc32)cc1 | 0% | . | . | -11%
CC1CC(=O)N(CC(=O)Nc2ccc(OC(F)(F)F)cc2)c2ccccc2S1 (configuration not stated) | 6% | . | . | 6%
NC(=S)NNc1cccc2cccnc12 | -6% | 12% | -36* | -3%
CC(C)NCC(O)c1ccc(NS(C)(=O)=O)cc1 (configuration not stated) | -3% | 7% | 2 | -5%
Cc1cccc(-c2c3c(=O)n(C)c(=O)n(C)c3cn2-c2ccccc2O)c1 | 5% | 4% | -39* | -2%
CCC(=O)NC1=C(NC(C)c2ccccc2)C(=O)c2ccccc2C1=O (configuration not stated) | 1% | 15% | -46* | -9%
COCc1cc(O)c(O)c(O)c1-c1c(COC)cc(O)c(O)c1O | -5% | -17% | -49* | -2%
Oc1ccc(N=Cc2ccc(-c3cccs3)s2)cc1 | 9% | -25% | -51* | 32µM*
Cc1ccc2c(CN3CCCc4ccccc43)cc(=O)oc2c1C | -5% | 11% | -53* | -4%

High-throughput results from PubChem BioAssay.
